Compound activity deposited in PubChem BioAssay by several laboratories.
Bim-Mcl-1: inhibitors of Bim peptide binding to Mcl-1, primary screen, biochemical, bead-based flow cytometry, multiplex | Induced myeloid leukemia cell differentiation protein Mcl-1 (Homo sapiens), Q07820 | Bim peptide-Mcl-1 binding | inhibition, % at 10 µM | 0.1% of 190,000 active | AID 1009, 2008; in the data active means inhibition above about 40%;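 further: 0% = no compound tracer wells and 100% = peptide blocker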
Mcl1-Noxa inh: Mcl-1/Noxa binding inhibitors, primary screen, biochemical, TR-FRET, 1536-well; Induced myeloid leukemia cell differentiation protein Mcl-1 (Homo sapiens), Q07820; TR-FRET Mcl-1/Noxa peptide binding, 2 h; inhibition, % at 21.7 µM; 1.5% of 220,000 active; AID 1022, 2008;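 active means compounds that cut the protein-peptide binding signal by more than 50% relative to plate controls in a single-dose test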;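 further: His-tagged Mcl-1 with rhodamine Noxa BH3 peptide and terbium anti-His antibody; 0% = Mcl-1 plus Noxa peptide wells and 100% = peptide-only wells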
14-3-3 Bad PPI: inhibitors of 14-3-3 zeta/Bad binding, primary screen, biochemical, TR-FRET, bovine 14-3-3 zeta. 0.71% of 220,000 active. TR-FRET 14-3-3zeta/Dy647-pBad peptide displacement, 1 h. 14-3-3 protein zeta/delta (Bos taurus), P63103. inhibition, % at 21.7 µM;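 active means inhibition above about 70%, limit read from the data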;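 further: 0% = full 14-3-3 plus peptide FRET controls and 100% = background without 14-3-3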
Target sequence (P63103 whole entry, looked up): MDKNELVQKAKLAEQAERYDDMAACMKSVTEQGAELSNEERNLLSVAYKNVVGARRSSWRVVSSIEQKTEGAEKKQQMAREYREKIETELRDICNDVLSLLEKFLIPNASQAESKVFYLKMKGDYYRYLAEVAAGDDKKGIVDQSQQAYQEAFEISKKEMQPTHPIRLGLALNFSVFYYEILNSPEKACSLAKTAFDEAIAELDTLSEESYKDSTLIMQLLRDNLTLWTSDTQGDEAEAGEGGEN
eIF4E 4G PPI: eIF4E–eIF4G protein interaction inhibitors, primary screen, biochemical, uHTS, TR-FRET, eIF4GI fragment; Eukaryotic translation initiation factor 4E (Mus musculus) + Eukaryotic translation …; TR-FRET eIF4E-eIF4GI(517-606) binding, 2 h; inhibition, % at 21.7 µM; 0.37% of 220,000 active; AID 782, 2007;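 further: 0% = full FRET control wells and 100% = background wells lacking eIF4GI fragment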
NCF1 inh: p47phox/p22phox peptide binding inhibitors, primary screen, biochemical, uHTS, NADPH oxidase regulatory subunit | Neutrophil cytosol factor 1 (Homo sapiens), P14598 | fluorescence polarization, 2 h | inhibition, % at 24.7 µM | 0.53% of 220,000 active;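 further: 0% = p47phox with labelled peptide and 100% = labelled peptide alone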
Target sequence (P14598 whole entry, looked up): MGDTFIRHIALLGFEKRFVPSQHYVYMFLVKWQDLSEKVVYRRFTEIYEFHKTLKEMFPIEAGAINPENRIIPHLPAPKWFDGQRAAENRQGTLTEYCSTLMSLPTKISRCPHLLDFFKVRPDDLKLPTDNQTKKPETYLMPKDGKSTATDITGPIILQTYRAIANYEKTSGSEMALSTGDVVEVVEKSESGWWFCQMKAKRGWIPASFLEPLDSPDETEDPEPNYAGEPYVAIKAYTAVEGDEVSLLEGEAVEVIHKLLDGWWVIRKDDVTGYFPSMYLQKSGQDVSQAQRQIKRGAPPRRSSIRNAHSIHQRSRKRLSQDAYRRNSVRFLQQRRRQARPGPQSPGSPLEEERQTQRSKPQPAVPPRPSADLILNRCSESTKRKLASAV
Mcl1 Bid PPI: Mcl-1/Bid binding inhibitors, primary screen, biochemical, TR-FRET, 1536-well; Induced myeloid leukemia cell differentiation protein Mcl-1 (Homo sapiens), Q07820; TR-FRET Mcl-1/Bid-Dy647 peptide binding; inhibition, % at 21.7 µM; 0.97% of 220,000 active; AID 1021, 2008;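 active means compounds that cut the binding signal by more than half at the single screening dose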;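 further: His-tagged Mcl-1 with europium anti-His antibody binding Bid BH3 peptide; 0% = Mcl-1 plus peptide wells and 100% = peptide-only wells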
* hit, by the source's call; [ ] = dose if it differs, or a comment. Only some compounds are listed: those with a hit (about 3.3% of all), similar ones and a draw of the others.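 How the source made its calls, unless noted: active means inhibition above about 30% (limit read from the data); inactive means the rest.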

O=C(NCc1ccco1)c1sc(=S)n2c1[nH]c(=O)c1ccccc12 was read as Bim-Mcl-1 -2.0, Mcl1-Noxa inh 73.0*, 14-3-3 Bad PPI 42.7, eIF4E 4G PPI 4.4, NCF1 inh -41.8 and Mcl1 Bid PPI -29.9.
CCOC(=O)c1oc2ccc(/C=N/O)c(Cl)c2c1C was read as Bim-Mcl-1 -1.0, Mcl1-Noxa inh 11.3, 14-3-3 Bad PPI -5.1, eIF4E 4G PPI 1.0, NCF1 inh 0.8 and Mcl1 Bid PPI -5.9.
Cn1c(NC(=O)Cc2ccc(F)cc2)cc(=O)n(C)c1=O was read as Bim-Mcl-1 0.0, Mcl1-Noxa inh -0.5, 14-3-3 Bad PPI 8.6, eIF4E 4G PPI 4.8, NCF1 inh 3.3 and Mcl1 Bid PPI 65.4*.
`CS(=O)(=O)N1N=C(c2cccs2)CC1c1ccco1` (centres undefined) gave Bim-Mcl-1 1.0, Mcl1-Noxa inh 15.4, 14-3-3 Bad PPI 6.0, eIF4E 4G PPI 4.8, NCF1 inh -93.0 and Mcl1 Bid PPI -36.8.
Screening CCCOc1cc(C)c(S(=O)(=O)n2ccc(C)n2)cc1C returned Bim-Mcl-1 -2.0, Mcl1-Noxa inh 2.2, 14-3-3 Bad PPI 8.9, eIF4E 4G PPI 2.3, NCF1 inh -5.2 and Mcl1 Bid PPI 3.6.
Screening O=C(CN1C(=O)c2ccccc2C1=O)OCC(=O)N1CCc2ccccc2C1 returned Bim-Mcl-1 -8.0, Mcl1-Noxa inh 0.6, 14-3-3 Bad PPI -6.0, eIF4E 4G PPI -0.4, NCF1 inh -13.3 and Mcl1 Bid PPI -42.6.
Screening COc1cccc(Nc2nc(-c3sc(NC(=O)c4ccco4)nc3C)cs2)c1 returned Bim-Mcl-1 56.0*, Mcl1-Noxa inh 42.1, 14-3-3 Bad PPI 50.0, eIF4E 4G PPI -8.0, NCF1 inh -49.8 and Mcl1 Bid PPI -49.9.
Screening Cc1ccc(NC(=O)CN2C(=O)N/C(=C/c3cc(C)n(-c4cccc(C(=O)O)c4)c3C)C2=O)cc1 returned Bim-Mcl-1 -1.0, Mcl1-Noxa inh 73.4*, 14-3-3 Bad PPI 34.6, eIF4E 4G PPI 34.9*, NCF1 inh -36.0 and Mcl1 Bid PPI -97.0.
`O=C(C[n+]1ccc2ccccc2c1)c1cccc2ccccc12` gave Bim-Mcl-1 3.0, Mcl1-Noxa inh 24.4, 14-3-3 Bad PPI 16.8, eIF4E 4G PPI 11.0, NCF1 inh -5.7 and Mcl1 Bid PPI -30.5.
CC(C)CC(c1nnnn1CCc1ccccc1)N1CCN(C(=O)c2ccco2)CC1 (centres undefined) was read as Bim-Mcl-1 -7.0, Mcl1-Noxa inh 20.2, 14-3-3 Bad PPI 4.9, eIF4E 4G PPI 2.9, NCF1 inh -5.1 and Mcl1 Bid PPI -3.9.
COc1ccc(C(c2c(O)ccc3ccccc23)N2CCOCC2)c(OC)c1 (centres undefined) was read as Bim-Mcl-1 -5.0, Mcl1-Noxa inh 79.2*, 14-3-3 Bad PPI -7.1, eIF4E 4G PPI 12.0, NCF1 inh -8.1 and Mcl1 Bid PPI 49.5.
For CCCCn1c(N)c(C(=S)NC(=O)CC(C)(C)C)c(=O)n(C)c1=O the results were Bim-Mcl-1 -8.0, Mcl1-Noxa inh -69.8, 14-3-3 Bad PPI -1.0, eIF4E 4G PPI -8.5, NCF1 inh -5.4 and Mcl1 Bid PPI -80.3.
`O=C(NCc1ccccc1)C(=O)NCC(c1ccco1)N1CCN(c2ccccc2F)CC1` (centres undefined) gave Bim-Mcl-1 -3.0, Mcl1-Noxa inh 0.9, 14-3-3 Bad PPI -7.2, eIF4E 4G PPI 0.5, NCF1 inh 59.1* and Mcl1 Bid PPI -45.0.
Screening O=C1NCCN/C1=C\C(=O)c1ccc(F)cc1 returned Mcl1-Noxa inh 0.1, 14-3-3 Bad PPI -1.4, eIF4E 4G PPI -0.5, NCF1 inh 8.3 and Mcl1 Bid PPI -43.1.
Screening O=C(Nc1ccc(OC(F)F)cc1)c1ncc(Cl)c(Cl)c1Cl returned Bim-Mcl-1 0.0, Mcl1-Noxa inh 0.5, 14-3-3 Bad PPI 98.2*, eIF4E 4G PPI 1.6, NCF1 inh -10.4 and Mcl1 Bid PPI 5.1.
Screening Cc1cc(Cl)ccc1OCCCC(N)=O returned Bim-Mcl-1 -2.0, Mcl1-Noxa inh 70.7*, 14-3-3 Bad PPI 2.6, eIF4E 4G PPI -1.5, NCF1 inh -9.9 and Mcl1 Bid PPI -10.1.
For COc1ccc(O)c(C(=O)/C=C/c2cc3ccccc3o2)c1 the results were Mcl1-Noxa inh 14.3, 14-3-3 Bad PPI 0.1, eIF4E 4G PPI -1.1, NCF1 inh -2.0 and Mcl1 Bid PPI 67.5*.
`CC(C)(C)c1ccc(N2C(=O)CSC2c2cccnc2)cc1` (centres undefined) gave Mcl1-Noxa inh -12.7, 14-3-3 Bad PPI 6.0, eIF4E 4G PPI 10.0, NCF1 inh -1.3 and Mcl1 Bid PPI 4.6.
`Cc1nc(C)c(C(=O)Nc2ncc([N+](=O)[O-])s2)o1` gave Bim-Mcl-1 0.0, Mcl1-Noxa inh 69.2*, 14-3-3 Bad PPI 22.2, eIF4E 4G PPI 14.3, NCF1 inh -6.9 and Mcl1 Bid PPI -21.6.
`CC(=O)Nc1ccc2sc(C)nc2c1` gave Mcl1-Noxa inh 5.9, 14-3-3 Bad PPI 3.3, eIF4E 4G PPI 63.6*, NCF1 inh -2.3 and Mcl1 Bid PPI 17.8.
`CCCCCCC(=O)Oc1ccc(N2C(=O)CCC2=O)cc1` gave Bim-Mcl-1 2.0, Mcl1-Noxa inh 55.2*, 14-3-3 Bad PPI 1.9, eIF4E 4G PPI 1.7, NCF1 inh 6.5 and Mcl1 Bid PPI 5.3.
Cc1ccc(Nc2nc(N)nc(CCl)n2)c(C)c1 was read as Mcl1-Noxa inh -3.1, 14-3-3 Bad PPI -4.8, eIF4E 4G PPI 1.5, NCF1 inh -14.4 and Mcl1 Bid PPI -14.8.
CC12CN3CC(C)(CN(C1)C3c1ccccc1Cl)C2O (centres undefined) was read as Bim-Mcl-1 -2.0, Mcl1-Noxa inh 87.6*, 14-3-3 Bad PPI 0.8, eIF4E 4G PPI 1.4, NCF1 inh -17.8 and Mcl1 Bid PPI -2.6.
For O=C(Nc1nc2ccccc2n1CCN1CCOCC1)c1ccc(COc2ccccc2Br)o1 the results were Bim-Mcl-1 1.0, Mcl1-Noxa inh -40.3, 14-3-3 Bad PPI -15.0, eIF4E 4G PPI 2.1, NCF1 inh -17.2 and Mcl1 Bid PPI -32.7.
